{"source": "PubChem BioAssay AID1645860", "about": "(Buhrlage Lab, Dana-Farber Cancer Institute and Novartis …, 2021)", "note": "Among all 47,000 compounds or so, about 2,500 (5.3%) were called active. No stated cut-off is given here; in the data, active means inhibition above about 30%; inactive means the rest. For the sample, actives were picked, then their nearest neighbours and some compounds at random. *1 amine or outer side, *2 acyl side, *3 side chain or, on linkers, in order; H or OH if unused. Where a SMILES comes first, the peptide text is derived from it. [ ]: non-standard residue; d: D form. ξ: configuration not given here. ξβ3hGly(undecyl) = CCCCCCCCCCCC(CC(=O)[*:2])N[*:1]"}
{"molecular_target": "Ubiquitin carboxyl-terminal hydrolase 30 (Homo sapiens) (UniProt Q70CQ3)", "sequence (Q70CQ3 whole entry, looked up)": "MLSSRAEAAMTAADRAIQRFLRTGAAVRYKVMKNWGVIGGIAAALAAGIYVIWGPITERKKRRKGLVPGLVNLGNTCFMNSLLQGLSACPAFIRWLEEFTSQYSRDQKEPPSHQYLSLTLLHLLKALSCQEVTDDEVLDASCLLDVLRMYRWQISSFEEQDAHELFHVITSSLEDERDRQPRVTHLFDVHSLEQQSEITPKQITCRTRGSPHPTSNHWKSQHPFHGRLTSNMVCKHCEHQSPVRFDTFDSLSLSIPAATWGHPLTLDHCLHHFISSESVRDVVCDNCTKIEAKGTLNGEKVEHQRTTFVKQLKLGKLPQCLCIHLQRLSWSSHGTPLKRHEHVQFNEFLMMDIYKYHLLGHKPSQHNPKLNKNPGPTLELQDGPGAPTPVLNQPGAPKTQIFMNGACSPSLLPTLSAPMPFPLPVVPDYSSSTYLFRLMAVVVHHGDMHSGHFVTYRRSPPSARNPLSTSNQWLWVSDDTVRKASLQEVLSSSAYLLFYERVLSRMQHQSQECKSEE", "assay": "blocks human USP30 ubiquitin-rhodamine cleavage (AID 1645860)", "details": "purified USP30, Ub-rhodamine cleavage fluorescence; at 25 µM; hits give high values"}
{"smiles": "O=C(Cn1cnc2ccccc21)N1CCCc2ccccc21", "inhibition": "-7.37% (inactive)"}
{"smiles": "Cc1ccc(CNC(=O)c2nc(-c3cn(-c4ccc(Br)cc4)nc3C)no2)o1", "inhibition": "30.2% (active)"}
{"smiles": "C=C1CC[C@@H]2[C@@]3(C)CCC(=O)C(C)(C)[C@@H]3CC[C@@]2(C)[C@]12Cc1c(c(C)c(C)oc1=O)O2", "inhibition": "30.3% (active)"}
{"smiles": "CCC(=O)c1ccc(OCC(=O)Nc2ccc3nc(C)sc3c2)cc1", "inhibition": "-168% (inactive)"}
{"smiles": "CSc1nccc(-c2ccc(F)cc2)c1C#N", "inhibition": "30.3% (active)"}
{"smiles": "COCCCNC(=O)[C@H](Cc1ccccc1)NC(=O)N1CCn2c1nc1ccccc12", "inhibition": "1.89% (inactive)"}
{"smiles": "O=S(=O)(c1ccc(Cl)c(-c2nnc(-c3ccccc3)o2)c1)N1CCOCC1", "inhibition": "8.47% (inactive)"}
{"smiles": "CSc1nc2c(c(Nc3ccc(C(C)=O)cc3)n1)CCC2", "inhibition": "80.5% (active)"}
{"smiles": "Cc1cncc(C(=O)N[C@@H]2CC[C@H]3Oc4ccccc4N[C@H]3[C@@H]2O)c1", "inhibition": "6.67% (inactive)"}
{"smiles": "Cc1cc(Nc2ncc(C)s2)cc(C2CCCN2c2ncccn2)n1", "note": "(stereo not drawn)", "inhibition": "-49.2% (inactive)"}
{"smiles": "Cc1ccc(Cc2nnc(C(=O)NC(C)c3ccccc3)o2)cc1", "note": "(stereo not drawn)", "inhibition": "-0.465% (inactive)"}
{"smiles": "COc1ccccc1OCCC(=O)Nc1cccc(S(=O)(=O)N(C)C)c1", "inhibition": "11.1% (inactive)"}
{"smiles": "O=C(COC(=O)c1ccc(F)cc1)NC1CCCc2ccccc21", "note": "(stereo not drawn)", "inhibition": "-8.55% (inactive)"}
{"smiles": "COc1ccccc1NC(=O)N1CCN(Cc2nc3ccccc3o2)CC1", "inhibition": "7.46% (inactive)"}
{"smiles": "CCOc1ccc(CC(=O)N2CCN(c3ccc(OC)nn3)CC2)cc1", "inhibition": "-11.9% (inactive)"}
{"smiles": "COc1cc(OC)cc(C(=O)Nc2cccc(CCc3nc4ccc(C)cc4[nH]3)c2)c1", "inhibition": "26% (inactive)"}
{"smiles": "CN1[C@@H](CCC(=O)N2CCc3ccccc32)CNC(=O)[C@@H]2[C@H]1CCN2Cc1ncc[nH]1", "inhibition": "-9.99% (inactive)"}
{"smiles": "Cc1ccc(S(=O)(=O)N(CC(=O)NC(C)c2ccccc2)Cc2ccccc2F)cc1", "note": "(stereo not drawn)", "inhibition": "32.6% (active)"}
{"smiles": "CC1CCC(NC(=O)Cn2c(=O)[nH]c3ccccc3c2=O)CC1", "note": "(stereo not drawn)", "inhibition": "26.9% (inactive)"}
{"smiles": "CSCc1c(C)noc1-c1cc(C)on1", "inhibition": "8.31% (inactive)"}
{"smiles": "O=C(NCC(c1ccco1)N1CCCCC1)c1ccccc1Cl", "note": "(stereo not drawn)", "inhibition": "-6.05% (inactive)"}
{"smiles": "N#Cc1ccc(OC(=O)c2cc(S(=O)(=O)N3CCOCC3)c(Cl)cc2Cl)cc1", "inhibition": "1.53% (inactive)"}
{"smiles": "O=C(CCC(=O)N(c1ccccc1)c1ccccc1)Nc1ccccc1", "inhibition": "-16.4% (inactive)"}
{"smiles": "CN(c1ccccc1)c1nc(=O)n(CC(=O)Nc2ccc3c(c2)OCCO3)c2ccccc12", "inhibition": "42.3% (active)"}
{"smiles": "Cc1cc(C)nc(N(C(=O)C2CC2)c2ccc(OC(F)(F)F)cc2)n1", "inhibition": "-22.9% (inactive)"}
{"smiles": "Cc1ccc(CNC(=O)CC(c2ccccc2)c2ccccc2)cc1", "inhibition": "34.5% (active)"}
{"smiles": "COc1ccc(-c2nc3c(c(=O)c4ccccc4n3C)c(=O)n2CCc2ccc(OC)c(OC)c2)cc1", "inhibition": "7.98% (inactive)"}
{"smiles": "Clc1ccc(C2NC3=NCN(Cc4ccco4)CN3c3nc4ccccc4n32)cc1", "note": "(stereo not drawn)", "inhibition": "36.4% (active)"}
{"smiles": "COc1ccc(N2C(=O)N(Cc3ccccc3)S(=O)(=O)c3cccnc32)cc1", "inhibition": "13.9% (inactive)"}
{"smiles": "Cc1ccc(S(=O)(=O)CC(=O)Nc2sc(C)c(C)c2C(N)=O)cc1", "inhibition": "-97.7% (inactive)"}
{"smiles": "O=S(=O)(c1ccccc1)N1CCC(n2cnnc2-c2ccccc2)CC1", "inhibition": "-0.303% (inactive)"}
{"smiles": "CCOC(=O)C1CCCN(c2cc3n(c(=O)n2)CCc2cc(OC)c(OC)cc2-3)C1", "note": "(stereo not drawn)", "inhibition": "-59.6% (inactive)"}
{"smiles": "c1ccc(-c2csc3ncnc(NC4CCCc5ccccc54)c23)cc1", "note": "(stereo not drawn)", "inhibition": "-52.1% (inactive)"}
{"smiles": "COc1ccc(NC(=O)C2=C(C)Nc3ncnn3C2c2cccc(OCc3ccc(F)cc3)c2)c(OC)c1", "note": "(stereo not drawn)", "inhibition": "60.3% (active)"}
{"smiles": "CCN(C(=O)COc1cccnc1[N+](=O)[O-])c1ccccc1", "inhibition": "-14.2% (inactive)"}
{"smiles": "O=C(NCc1ccncc1)C1CC(=O)N(c2cccc(C(F)(F)F)c2)C1", "note": "(stereo not drawn)", "inhibition": "0.292% (inactive)"}
{"smiles": "O=C(c1cccnc1)N1CCN(c2cc(-c3ccccc3)[nH]n2)CC1", "inhibition": "12.7% (inactive)"}
{"smiles": "O=C(Nc1ccc2cn[nH]c2c1)c1cnn(-c2ccccc2)n1", "inhibition": "-23.9% (inactive)"}
{"smiles": "O=C(NCc1cccnc1-c1ccc(F)cc1)C1CCC1", "inhibition": "21.3% (inactive)"}
{"smiles": "Cc1nc2cc3c(cc2n1CC(=O)NCCc1ccccc1)OCCO3", "inhibition": "-5.99% (inactive)"}
{"smiles": "CC(=O)c1cccc(NC(=O)c2cccc(-c3nc(-c4ccccc4)no3)c2)c1", "inhibition": "-9.31% (inactive)"}
{"smiles": "COc1cccc(CNC(=O)c2ccc(-c3cncnc3)nc2)c1", "inhibition": "17.3% (inactive)"}
{"smiles": "COc1ccc(NC(=O)c2sc(N3CCOCC3)nc2-c2ccccc2)c(OC)c1", "inhibition": "48.1% (active)"}
{"smiles": "Cc1ccc2c(=O)cc(CN(C)Cc3ccc(F)cc3)[nH]c2c1C", "inhibition": "-7.81% (inactive)"}
{"smiles": "O=c1[nH]c2c(-c3ccccn3)nsc2c(=O)n1Cc1cccnc1", "inhibition": "2.65% (inactive)"}
{"smiles": "CC(C)Cc1cc(C(=O)N2CCN(C)CC(C(N)=O)C2)on1", "note": "(stereo not drawn)", "inhibition": "16.9% (inactive)"}
{"smiles": "CCn1nnc2c1C(COC)CN(C(=O)CC1=CCCCC1)C2", "note": "(stereo not drawn)", "inhibition": "-64.1% (inactive)"}
{"smiles": "Fc1ccccc1CNc1nnc(-c2nnc(C3CC3)o2)c2ccccc12", "inhibition": "23.3% (inactive)"}
{"smiles": "COc1cc(Cl)ccc1-c1nc(-c2cccc(C(=O)N3CCCC3)c2)no1", "inhibition": "16.1% (inactive)"}
{"smiles": "COc1ccc(-c2nc(N(Cc3ccccc3)C(=O)CN3CCOCC3)sc2C)cc1", "inhibition": "-14.4% (inactive)"}
{"smiles": "Cc1ccc(Cn2c(C(=O)O)c(CNC(C)CCc3ccccc3)c3ccccc32)cc1", "note": "(stereo not drawn)", "inhibition": "35.8% (active)"}
{"smiles": "COCCN1C(=O)CCc2cc(NS(=O)(=O)c3cc(C)cc(C)c3)ccc21", "inhibition": "-16.1% (inactive)"}
{"smiles": "CCC(=O)c1ccc(OCC(=O)Nc2ccc3c(c2)CCC3)cc1", "inhibition": "-0.468% (inactive)"}
{"smiles": "O=C(Nc1ccccc1F)C1CCCN(c2nnc3ccccn23)C1", "note": "(stereo not drawn)", "inhibition": "8.96% (inactive)"}
{"smiles": "COCCn1c(=O)[nH]c2cc(C(=O)NCCNc3ccc([N+](=O)[O-])cc3C#N)ccc2c1=O", "inhibition": "-7.15% (inactive)"}
{"smiles": "O=C(C1CCCCC1)N1CCN(c2ncnc3c2nnn3Cc2ccccc2)CC1", "inhibition": "43.1% (active)"}
{"smiles": "COc1ccccc1Nc1nc(-c2cnc(N3CCCC3)nc2C)cc(=O)[nH]1", "inhibition": "23.2% (inactive)"}
{"smiles": "Cc1nnc(NCc2ccc(Cl)cc2)[nH]c1=O", "inhibition": "26% (inactive)"}
{"smiles": "COc1cc(C(=O)Nc2ccc(-c3nc4cnccc4o3)cc2)cc(OC)c1OC", "inhibition": "14.2% (inactive)"}
{"smiles": "O=c1c2ccccc2c(-c2nc(-c3ccncc3)no2)cn1-c1ccc(F)cc1", "inhibition": "44.8% (active)"}
{"smiles": "CC(C)=CCc1cc(O)ccc1O", "inhibition": "0.263% (inactive)"}
{"smiles": "Cc1ccc(C(=O)Nc2nccnc2C(=O)NCc2ccc3c(c2)OCO3)cc1", "inhibition": "-13.1% (inactive)"}
{"smiles": "COc1ccc(CCC(=O)Nc2ccc3nc(N4CCOCC4)cc(C)c3c2)cc1", "inhibition": "-2.1% (inactive)"}
{"smiles": "COc1ccc2ncc(S(=O)(=O)c3ccccc3)c(N3CCOCC3)c2c1", "inhibition": "-25.7% (inactive)"}
{"smiles": "CCCCCCCCCCCC1CC(=O)NC(CC(N)=O)C(=O)NC(Cc2ccc(O)cc2)C(=O)NC(CC(N)=O)C(=O)NC(CCC(N)=O)C(=O)N2CCCC2C(=O)NC(CC(N)=O)C(=O)NC(CO)C(=O)N1", "note": "(stereo not drawn) (cyclo([ξβ3hGly(undecyl)]NYNQPNS); configuration not given here)", "inhibition": "-32.4% (inactive)"}
{"smiles": "Cc1ccc(N(C)C(=O)CCn2cnc3ccccc3c2=O)cc1", "inhibition": "-5.01% (inactive)"}
{"smiles": "CC(=O)N1CCCc2ccc(NC(=O)c3cccc([N+](=O)[O-])c3)cc21", "inhibition": "16.5% (inactive)"}
{"smiles": "Cc1nn(-c2ccc(F)cc2)c2c1C(C(=O)c1cc3ccccc3o1)CC(=O)N2", "note": "(stereo not drawn)", "inhibition": "-18.2% (inactive)"}
{"smiles": "Cc1cc(C(=O)CSc2nnc(-c3ccc(F)cc3)n2C)c(C)n1C", "inhibition": "-35% (inactive)"}
{"smiles": "CCc1nc(SCC(=O)Nc2cccc3ccccc23)c2oc3ccccc3c2n1", "inhibition": "47.2% (active)"}
{"smiles": "CC(=O)C[n+]1cc(-c2ccc(C)cc2)n2c1CCC2", "inhibition": "5.82% (inactive)"}
{"smiles": "CC(=O)N1CSCC1C(=O)N1CCC2(CC1)CNC(=O)c1ccccc1O2", "note": "(stereo not drawn)", "inhibition": "6.33% (inactive)"}
{"smiles": "Cc1sc(NC(=O)c2ccc(S(=O)(=O)N(C)CC3CCCO3)cc2)c(C(N)=O)c1C", "note": "(stereo not drawn)", "inhibition": "-70.8% (inactive)"}
{"smiles": "CN1C(=O)C(C)(C)COc2ccc(NS(=O)(=O)c3ccccc3Cl)cc21", "inhibition": "0.732% (inactive)"}
{"smiles": "COC(=O)c1ccc(NC(=O)CSc2nnc(C(C)Oc3ccccc3)n2C)cc1", "note": "(stereo not drawn)", "inhibition": "25.4% (inactive)"}
{"smiles": "Cc1ccc(Nc2nc(NCC(=O)Nc3cc(C)ccc3C)nc(Nc3ccc(C)cc3)n2)cc1", "inhibition": "-44% (inactive)"}
{"smiles": "CC(=O)Nc1ccc(S(=O)(=O)N2CCC(CC(=O)NC(C)c3ccccc3)CC2)cc1", "note": "(stereo not drawn)", "inhibition": "31.5% (active)"}
{"smiles": "O=C(Cn1cc(S(=O)(=O)Cc2ccccc2F)c2ccccc21)N1CCCCCC1", "inhibition": "3.16% (inactive)"}
{"smiles": "CC(C)Cc1nc2sc3c(N(CCO)Cc4ccccc4)ncnc3c2c2c1COC(C)(C)C2", "inhibition": "34.9% (active)"}
{"smiles": "O=C(NC1CCCCC1)c1ccc2c(=O)nc3c(-c4ccccc4F)n[nH]n3c2c1", "inhibition": "-42.8% (inactive)"}
{"smiles": "O=S(=O)(Nc1cccc(O)c1)c1ccc2oc3ccc(S(=O)(=O)Nc4cccc(O)c4)cc3c2c1", "inhibition": "42.9% (active)"}
{"smiles": "COc1ccc(C2c3c(oc4ccccc4c3=O)C(=O)N2c2cc(C)on2)cc1", "note": "(stereo not drawn)", "inhibition": "23.7% (inactive)"}
{"smiles": "COc1ccc(CNC(=O)c2[nH]nc3c2CCc2ccccc2-3)cc1", "inhibition": "49.8% (active)"}
{"smiles": "COCCNc1nn2c(-c3ccc4ccccc4c3)cnc2s1", "inhibition": "30.2% (active)"}
{"smiles": "Cc1ccc2c(c1)C(c1ccc(F)cc1)N(C(=O)CC1CCCCC1)CC(=O)N2", "note": "(stereo not drawn)", "inhibition": "26.9% (inactive)"}
{"smiles": "CCc1nnc(-c2csc(S(=O)(=O)NC3CCCCCC3)c2)o1", "inhibition": "16.4% (inactive)"}
{"smiles": "O=C(NCC1CC1)c1nc(-c2ccc3[nH]ccc3c2)no1", "inhibition": "0.789% (inactive)"}
{"smiles": "CN1CCN(S(=O)(=O)c2cccc(C(=O)Nc3cccc(S(N)(=O)=O)c3)c2)CC1", "inhibition": "7.83% (inactive)"}
